# Laboratory results from PubChem BioAssay AID1159506 (National Center for Advancing Translational Sciences (NCATS), 2015).
# In all, about 59,000 sequences were measured (the read-out: median about -0.00055, lowest 2% from about -2 on). The entries come from a sample that favours the lowest values as a whole.
# Test: Identification of proteins required for the processing of the EWS-FLI1 nascent transcript;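 note: robust z of luciferase light less the median z of siRNAs with the same seed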
# Details: TC32 Ewing sarcoma NR0B1-luc vs CMV-luc (EWS-FLI1 target promoter against control promoter), 48 h; screened at 20 nM (by protocol)
# Outline: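 Three siRNAs per gene, each in a separate well at 20 nM, were transfected into TC32 cells bearing either reporter construct. Luminescence was measured two days on, and per-gene comparison relied on seed-corrected Z values.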
row,Sequence,seed-corrected z-score
1,UCUGUUUUGAAGGACCUCU against ENTPD6,0.116
2,AAACACUCCACUGAUGUGC against IFT140,-0.256
3,UCAUAGGUCACAAAGGUGC against KIF9,0.0712
4,UGCUCUCUCAGAAUCUCGC against SPA17,-0.647
5,UAGUAUGCGGUGGUGAUGG against RAB3A,-0.77
6,UAUAGGUGUAGAUUACAGG against OR13G1,-0.49
7,UAGGAUGGAACAUCAAUCU against WASH5P,-2.88
8,AUUCGAAGUAGUUGUAGCC against FRY,0.623
9,UUCAGGGUAAGGUGGAUGG against UBD,0.588
10,UUCGGUACACUCAUACGGC against ZNF300,0.363
11,AAACCAAUAGGAAUUGACU against HINT3,0.612
12,UUCGAGAAAAGCAGAAUCC against PRORSD1P,-0.604
13,UAUUUAUCUAGGCACUUCU against CENPT,0.523
14,AAGGUAACCAGCUCGAUGG against RPL7AP27,-0.369
15,AAACUUCCUAUUAUCGACC against SPRED2,-0.704
16,UUGGGUAGUAGCAUAGCCU against SYNC,-2.19
17,UAAUGUACUCGUCACACCU against BICD2,-2.89
18,AUUCUUAUCCCAGCGGAGC against PGM2L1,0.162
19,AUCUCUGUAAGAUUGAUUC against ELMOD2,0.0598
20,UACCCAUACGGAGUAGCGA against ASMTL,-0.0723
21,UUUGUGCCCUGCGUUUAUC against KCND3,-0.731
22,UACUAGGUACGAACCGUCC against PPTC7,-0.527
23,UUCAUGUGAACUUACAGUU against UQCRHL,0.0588

row,Sequence,seed-corrected z-score
1,UUAAAGACUUCAUAAAAGC against SLC25A3,-0.603
2,UGUUGCAUUCUUGUCAUCC against CRAMP1,-0.303
3,AUUCGGGAUAUAUAGAUUG against LIN7C,0.308
4,AUCUUGGACAGUAUCAGCC against IQCF1,-2.36
5,UCUAUUACUUUCACAAUGC against KDM6A,-0.344
6,UAUUCGUACUCAAACGUGC against SFPQ,-2.1
7,UCUCUGUAUCGUAUGGUGG against NTN4,-0.868
8,AUAUGUUUACUACCGGUGC against CYP4Z1,-0.0519
9,UACGGUAUGACUUUCGUUG against RPL23,-2.37
10,UAGCCGACAAAACAACAUC against HEATR1,-0.424
11,UGUUCUAUUUCACUUACUC against ZBTB26,-0.568
12,UGUAUUAUCGUGUCCGAGC against CTNNBL1,-0.748
13,UCUGCUUGGAAAUAUCUCG against GRSF1,-4.11
14,UUAUUAGAGAGAAAAGCAC against PRAC1,0.7
15,UACGUUCUGAAUCAAGAAG against DENND5A,-0.28
16,UUUGCUAUCUUGCUGAUGC against LINC00615,0.184
17,AUUCCGACCAUGGUAAAUG against NAAA,0.829
18,AAAGGCGUAGAGGAGCUGG against TRIB3,-3.4
19,UGUGGUCAAAGAGGAGAUG against SH3TC2,-2.8
20,AGAGUUGUUGUCAUCUUCC against CACNA1S,-0.313
21,AUCCGCAUCAGUAACAUUG against CASQ1,-0.835
22,UUGGGAUAUAUUUAGCGGC against ITGB1BP2,-2.58
23,UUGUUAAUCUGGUCAAUUG against GRM8,0.169

row,Sequence,seed-corrected z-score
1,UGUUGUUCAACAAAACCGC against KRT28,0.472
2,UCCGAUGACACCAAGAGCG against REEP5,0.932
3,UGUGAAAGAGGCGAAAUGC against ELAC1,0.216
4,UUAAUGGUCCUGUAGUAAC against MTMR1,0.139
5,UUAUUUCUCAGCUCGUUGG against STX6,-2.43
6,AAUGGUUUCACCGGCAGCG against IFRD2,-2.09
7,UCAAUUAUUCCUCUCCGUC against HEY1,-0.248
8,UGUCGUCAAAGUAUAAUCG against ETV5,-2.12
9,UCUAGUAUUACUGCUACUG against DDHD2,0.72
10,UAAGCACACACAAUGGUAC against DLK2,0.0903
11,UUUGGCAAGACUUAACUUG against SCGB1D2,0.678
12,UAAGAUGAUCGUGAACUUG against RPL39L,0.982
13,AUCGAUUUUAAUGAACCGC against RPS4X,1.4
14,UUCUUUCUGAGUCUGGUUA against RPL35,-3.01
15,UGUGGAAACAUUGAUCUGC against PRPF4,-1.56
16,UUUGUUGGGAUGUUGGGUG against SPATA12,-2.1
17,UACAACAAUAGCCACAGCU against OR52W1,-2.15
18,UAUAACUUGAGAGUAGCUC against POPDC2,0.283
19,AAUUUGUUCACGUAAACUU against POU3F2,0.623
20,AGCUUUAUUCAGUCAGUGC against GPBAR1,-0.579
21,UCCUCGUUCAGCACCCUUC against DNAJB13,-0.18
22,UCCUGGAGCACAUCAGUGC against ASPRV1,0.0418
23,AUCUCAUAAAAGAUCAUCC against NUTM1,-0.0209

row,Sequence,seed-corrected z-score
1,UCGGUAGUAGUAAUCGUGC against PNPLA1,0.335
2,UCAAGUUACAGGUUCGGGC against DRG1,1.09
3,UAAAUGGCCGUGAUCAAUC against PRDM16,-0.168
4,UACUUUCGCCUCCUCAUCC against CCDC89,1.17
5,UUGAUUCGCAACCAUAGCC against BTBD7,-2.52
6,UUCCAGUAUGCUGAUUUCC against SLC8B1,-2.95
7,UCAAGCAUCGUGUUGAGCC against TGFBI,-0.445
8,UUCUAGCUCACUGAAGUCC against PYGL,-0.371
9,UUCGGUCUCAGGACUAUUG against KAT6A,0.686
10,UCUUAUCCAAGGGACCAGC against MED1,-0.541
11,UGAUAUUUUGGUGCGUUGU against FBXO45,0.68
12,UACUCGAAGAUCAUCUUGG against MYO6,-0.142
13,AAACACGUAGGGCACAUUC against SNU13,-5.96
14,UUUCCUCUUAGUCAACUUC against CHIC1,-0.602
15,UUCCCAUACCCUAUGGUCG against KCNK10,-0.13
16,AGAGAUACAAGGUUUGAUC against ARG2,-0.0393
17,AAAGUGACUAUUGUCAGGU against OR5M10,-0.162
18,AUCUUGGACAGAUAUAAUC against RNF126,-2.4
19,UUUUCUCUCGUAUUAAUUG against GSDMB,0.329
20,AAUUUGCUAAAUCGUAUUC against CLLU1,-0.521
21,ACUGUAAUUACUAAGAUCU against CXCR2,-1.37
22,UCUUUAUCAAAUCUGAGUG against FANCC,0.127
23,UUGUUGGACAAGUCGAUGG against LRRC57,0.339

row,Sequence,seed-corrected z-score
1,AACUCUUCUAUGUCGAAUG against ZNF551,-0.267
2,UGACGUGAUAGCUUGAACC against EXPH5,0.908
3,UUCGAUAUUAGGGUAGCGG against SNRNP200,-1.21
4,UAGGUUACGUGUCCAGAGG against NR2F6,-0.85
5,UUCGGUUGAACCUUGUCUG against ORC2,-0.39
6,UUGCUUUCCACAACGAGAU against CHL1-AS2,-0.29
7,AUAGUUAUCCUUUAAUAAC against SLC2A3,-2.2
8,UUUAUGGGCUCUUUUGACG against ENPP5,-0.349
9,UUGCUCACAAUAAAAUAGC against GPR89A,-0.56
10,UGUAUUUCCACGCGUGAGG against ZDHHC11,-0.523
11,UUCAUUUAAAUUCUAACAC against SYNC,0.372
12,ACCUUUUUCACUUCUACAC against 2-Mar,-0.43
13,AAACGUACCUUGUCAUUCC against TXK,-0.645
14,UGUGGUAUUUAGUUGUUCG against PRMT2,-0.735
15,ACAAUGGCAUCUUGUGGGC against CORT,0.108
16,UAUUCUUCAUUGGUAUCCC against TMEM27,-0.429
17,UUACUUGUACCCGCUGUUC against RLTPR,-0.488
18,UGAUGUACUCCACUGAUGC against TFEC,-0.552
19,AAUAAAGACGGAUUUAUUC against HTATIP2,0.204
20,UGAAAGCGCAGAUCUGUCU against HIST1H3G,-0.148
21,AAACGGUACAGAGCGCUGC against C1orf233,-1.64
22,UAACAUACACUAGAUCGCC against FOLH1,-3.06
23,UUUAUUACAAUCCAAAAGU against HCST,0.824

row,Sequence,seed-corrected z-score
1,UAAUCCGUAAAUUCGAUAC against RNF139,0.709
2,UCACGUGUAAAGGAUCACG against RTN4IP1,0.0887
3,UUCUCCAUCAUGCGAAUGG against FEN1,0.188
4,AACUGAAAUAGAAGUAUCC against TMED6,-0.476
5,UCAUUGAUUAGGUGGAUGC against RRP9,-0.724
6,UAUGCAUAAACGGUCUUCA against SH3BGR,-0.25
7,AAACUCAUCACUCCAGUAC against PARP12,0.00618
8,UGCCGUUUCAUCUUGUACC against NKX2-4,-2.69
9,AUAGGCAGCAGUGCACUCG against 5-Sep,-1.81
10,UGAGUUUCUUCUCCGUUCU against C11orf97,-3.81
11,UAAUGACAUAUCGACAUUU against MIDN,-0.523
12,UUUCGUUGGACUUACUUGG against SPP1,-0.831
13,ACAUCAUCCACUUCGUUCC against UNC93B1,-3.19
14,UUUGUUGGUAGCGAUGCAC against MYPN,-2.09
15,UUGGUGUUGGGCAACUUGU against HOXB4,0.286
16,UAGUUGUCCUGGUCGGAGC against LY6E,-2.61
17,UUCCUUAACCCAUCUACAG against C2orf49,0.273
18,ACUAGAACAAUCUGCAUCC against ZBTB1,0.122
